The sample as a whole holds a higher share of hits than the screen did.
PI4K2A block – qHTS for small molecular inhibitors of PI4K2A; Phosphatidylinositol 4-kinase type 2-alpha (Homo sapiens), Q9BTU6; purified PI4K2A, ADP-Glo luminescence, 1 h; hits give low values; activity change, negative = inhibition, % at 76.9 µM; actives 0.13% (n = 420,000); AID 1346378, 2018; in the data active = activity change below about -50%; inconclusive = mostly about -30% to -49%;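 note: -100% = wells without enzyme as full effect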
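ADP-Glo luminescence measured ADP generated by PI4K2A enzyme (4 ug/mL before mixing) with 1.2 mM PI substrate (pre-mix) and 300 microM ATP (pre-mix). Tris pH7.5 buffer with MgCl2, Triton X-100; 1 h reaction at ambient temperature.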
Tb PFK inh – qHTS Assay to Find Inhibitors of T. brucei phosphofructokinase | ATP-dependent 6-phosphofructokinase (Trypanosoma brucei brucei), O15648 | T. brucei PFK, ADP-Glo luminescence | Potency, µM (doses to about 57.5 µM), without a hit: at the highest dose activity, negative = inhibition, actives largely listed as inhibitors | actives 0.17% (n = 330,000) | AID 485367, 2010;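 note: potency is the fitted concentration of half-maximal effect; 0% = uninhibited 1x PFK enzyme wells and -100% = no-enzyme wells; nearly all actives have a fitted effect of over 60% in size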
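In TEA buffer at pH 8.0 with 5 mM MgCl2, enzyme (1.25 nM) converted F6P (0.5 mM) and ATP (0.1 mM) for 45 min at room temperature. ADP product was read by luciferase luminescence.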
PGK inhibitor – qHTS Assay to Find Inhibitors of Phosphoglycerate Kinase; Potency, µM (top dose mostly 57.5 µM), without a hit: top-dose activity change, negative = inhibition, usual class: inhibitors; AID 602233, 2012; PGK/GAPDH coupled, Kinase-Glo luminescence, 60 min; actives 0.043% (n = 380,000); Phosphoglycerate kinase, glycosomal (Trypanosoma brucei brucei), P07378; note: potency is the fitted concentration of half-maximal effect; nearly all actives have a fitted effect of over 60% in size
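Luminescent ATP detection (Kinase-Glo Plus) follows a 60-minute room-temperature incubation, with wells lacking PGK as controls. Buffer: 100 mM TEA (pH 7.6), 5 mM MgCl2, 0.01% Tween-20. Coupling enzyme GAPDH (100 nM final) supplies unstable 1,3-BPG in-well.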
Pin1 inhibitor – qHTS Assay to Find Inhibitors of Pin1; actives 0.009% (n = 390,000); Peptidyl-prolyl cis-trans isomerase NIMA-interacting 1 (Homo sapiens), Q13526; AID 504891, 2011; Pin1 FP peptide displacement, HiFluor488, 10 min; Potency, µM (highest dose often 115 µM), for inactives: at the highest dose activity, negative = inhibition, most hits filed as inhibitors; active = well fitted inhibition curve with a large enough effect in the polarisation, with a control signal flat, not every such curve was filed as active; inconclusive = small, poorly fitted or top-dose-only effect, or effect the other way, or a change in a side signal; inactive = no such curve, though single readings can be large or run the other way; the % refers to the polarisation; note: potency is the fitted concentration of half-maximal effect
Target sequence (Q13526 whole entry, looked up): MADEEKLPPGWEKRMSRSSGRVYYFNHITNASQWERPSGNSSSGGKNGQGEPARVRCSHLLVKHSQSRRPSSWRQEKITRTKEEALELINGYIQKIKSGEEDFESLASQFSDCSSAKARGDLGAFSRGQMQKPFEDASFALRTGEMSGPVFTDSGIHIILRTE
PI5P4K alpha inh – qHTS for Inhibitors of phosphatidylinositol 5-phosphate 4-kinase (PI5P4K); Phosphatidylinositol 5-phosphate 4-kinase type-2 alpha (Homo sapiens), P48426; PI5P4Kalpha enzyme, ADP-Glo luminescence, 60 min; hits give low values; max response, %; actives 1.2% (n = 330,000); active = max response of -50% or lower; inconclusive = between -30% and -50%; inactive = -30% or higher; note: value at the top dose of about 77 µM
Target sequence (P48426 whole entry, looked up): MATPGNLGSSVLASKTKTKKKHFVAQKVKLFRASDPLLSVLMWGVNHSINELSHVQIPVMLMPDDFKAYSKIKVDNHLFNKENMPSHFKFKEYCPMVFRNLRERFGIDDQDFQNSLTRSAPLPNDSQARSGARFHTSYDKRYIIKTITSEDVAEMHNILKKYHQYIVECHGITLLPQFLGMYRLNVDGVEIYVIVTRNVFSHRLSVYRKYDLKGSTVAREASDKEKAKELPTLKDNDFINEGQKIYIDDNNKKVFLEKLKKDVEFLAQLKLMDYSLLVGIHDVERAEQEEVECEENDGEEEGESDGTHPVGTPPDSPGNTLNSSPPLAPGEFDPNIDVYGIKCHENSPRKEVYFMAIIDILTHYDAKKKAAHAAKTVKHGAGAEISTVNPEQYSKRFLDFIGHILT
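Luminescence from ADP-Glo served as readout of PI5P4Kalpha activity in a qHTS format. Reaction: enzyme, substrate, compound, ATP at 5 microM final, 60 min at RT.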
* = called active by the depositor. Unless noted, calls come from the whole dose curve; as a rule, active = well fitted curve in the direction sought with a large enough effect; inconclusive = small, poorly fitted or top-dose-only effect, or another doubt; inactive = no such curve, though single readings can be large; an effect the other way counts as inactive or inconclusive. Unless noted, % is set by controls: 0 for no effect and ±100 for the full control effect.

Screening O=c1c2ccccc2nc(N/N=C/c2c(O)ccc3ccccc23)n1O returned PI4K2A block -2, Tb PFK inh -20%, PGK inhibitor -6%, Pin1 inhibitor inconclusive and PI5P4K alpha inh -78*.
Screening CC(C)=CCc1cc([C@@H]2CC(=O)c3ccc(O)c(CC=C(C)C)c3O2)ccc1O returned PI4K2A block -5, PGK inhibitor -11%, Pin1 inhibitor 4% and PI5P4K alpha inh -100*.
For NS(=O)(=O)c1ccc(N=Nc2ccc(=O)[nH]c2O)cc1 the results were PI4K2A block -10, Tb PFK inh 1%, PGK inhibitor inconclusive, Pin1 inhibitor inconclusive and PI5P4K alpha inh -80*.
`COC(=O)c1cc(S(=O)(=O)N2CCN(C(C)=O)CC2)cn1C` gave PI4K2A block -3.
`CC(C)Nc1nc(C#N)nc(Nc2ccccc2)n1` gave Pin1 inhibitor 2%.
CN(C)C=Nc1c(Br)cc(Br)c2nonc12 was read as PI4K2A block -56*, Tb PFK inh -3%, PGK inhibitor -3%, Pin1 inhibitor inconclusive and PI5P4K alpha inh -4.
COc1cc(/C=C2\C(=O)ON=C2c2ccc(Cl)cc2)ccc1O was read as PI4K2A block -3, PGK inhibitor -3%, Pin1 inhibitor 2% and PI5P4K alpha inh -18.
N#Cc1cc2nc(O)c(O)nc2cc1[N+](=O)[O-] was read as PI4K2A block -2, Tb PFK inh -16%, PGK inhibitor -5%, Pin1 inhibitor -12% and PI5P4K alpha inh -57*.
Screening Cc1cccc(C)c1Nc1n[nH]c(=S)s1 returned PI4K2A block -3, PGK inhibitor 7% and PI5P4K alpha inh -73*.
`CCOC(=O)c1ccc2c(c1)C1C=CCC1C(C(=O)O)N2` (stereo not given) gave Tb PFK inh 19µM*.
O=S(=O)(c1ccccc1)N1CCN(c2nc(C3CC3)nc3ccccc23)CC1 was read as Pin1 inhibitor -17%.
Screening CC(C)CC(=O)Nc1nc(=S)ss1 returned PI4K2A block 2, Tb PFK inh -3%, PGK inhibitor -4%, Pin1 inhibitor 1% and PI5P4K alpha inh -53*.
Nn1c(SCC(=O)Nc2ccc(S(=O)(=O)Nc3nccs3)cc2)nnc1-c1ccco1 was read as PI4K2A block 2.
For Cc1cc2c(s1)c1cnn(Cc3ccc(-c4ccccc4)cc3)c(=O)c1n2C the results were Pin1 inhibitor -6%.
O=C1/C(=C/C=C/c2ccco2)SC(=S)N1NS(=O)(=O)c1ccccc1 was read as PI4K2A block -19, Tb PFK inh -29%, PGK inhibitor inconclusive, Pin1 inhibitor inconclusive and PI5P4K alpha inh -81*.
`Cn1nnnc1SCC(=O)N1N=C(c2ccc(Cl)cc2)CC1c1ccco1` (stereo not given) gave PI4K2A block 2, Tb PFK inh 0%, PGK inhibitor -9%, Pin1 inhibitor -3% and PI5P4K alpha inh 1.
For O=C(CN1C(=O)CCSc2ccccc21)Nc1cccc(Cl)c1F the results were PI4K2A block 2.
For O=Cc1cc(N=Nc2cccc(C(=O)O)c2)ccc1O the results were PI4K2A block -12, Tb PFK inh 5%, PGK inhibitor -6%, Pin1 inhibitor -15% and PI5P4K alpha inh -79*.
`Clc1ccc(-c2c[n+](Cc3ccc(Cl)c(Cl)c3)c3n2CCC3)cc1` gave Tb PFK inh 12µM*.
`C[C@@H]1[C@@H](O)C[C@@]2(C[C@H](O)c3cc(Cl)ccc3O2)O[C@H]1c1ccccc1Cl` gave PI4K2A block 1.
`O=C1CCc2cc(S(=O)(=O)Nc3ccc4ncccc4c3)ccc2N1` gave Pin1 inhibitor 7%.
For CN(C)Cc1c(O)ccc2c(=O)c(-c3ccc(Cl)cc3)coc12 the results were PI4K2A block 0, Tb PFK inh 0%, PGK inhibitor -9%, Pin1 inhibitor -2% and PI5P4K alpha inh -2.
Cc1c(C(=O)O)sc2nc(SCC(=O)Nc3ccc(S(=O)(=O)NC(C)(C)C)cc3)[nH]c(=O)c12 was read as PI4K2A block -2, Tb PFK inh -2%, PGK inhibitor 2%, Pin1 inhibitor -3% and PI5P4K alpha inh -86*.
For CNS(=O)(=O)c1ccc2nc(NC(=O)/C=C/c3ccco3)sc2c1 the results were PI4K2A block -62*, Tb PFK inh -2%, PGK inhibitor -3%, Pin1 inhibitor inconclusive and PI5P4K alpha inh inconclusive.
Screening Cc1ccc(/C=C/C(=O)N2CCc3ccccc32)o1 returned PI4K2A block -17, Tb PFK inh inconclusive, PGK inhibitor -15%, Pin1 inhibitor inconclusive and PI5P4K alpha inh -75*.
For C/C(=N\NC(=O)c1ccc(NS(=O)(=O)c2cccs2)cc1)c1ccc(Cl)cc1 the results were PI4K2A block 0, Tb PFK inh 0%, PGK inhibitor -4%, Pin1 inhibitor -4% and PI5P4K alpha inh -59*.
For Cn1nnnc1Sc1ncnc2scc(-c3cccc(Cl)c3)c12 the results were Pin1 inhibitor -9%.
For CC(=O)c1ccc2noc(-c3ccc(C)cc3)c2c1 the results were PI4K2A block -7, Tb PFK inh 1%, PGK inhibitor -6%, Pin1 inhibitor 13% and PI5P4K alpha inh -2.
For CN1OC[C@@H]2CN(S(=O)(=O)c3cccc4ccccc34)[C@H](c3ccc(-c4ccccc4)cc3)C[C@@H]21 the results were PI4K2A block -2, PGK inhibitor -4% and PI5P4K alpha inh 17.
